Reference: PubChem BioAssay
The source made the active and inactive calls.

How the values were obtained:
[1] = binders of probe aFSTL3 on microarray, primary screen, stem cell growth factor project, biochemical, small-molecule microarray, fluorescence 635/667 (AID 1064); conditions: higher = more signal;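 also: measures binding of the biotinylated anti-FSTL3 antibody to printed compounds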
[2] = binders from COS7 lysate, DM2A8 probe, primary screen, torsin A project, cell lysate, small-molecule microarray, fluorescence 635/667 (AID 1065); conditions: higher = more signal, COS7 lysate expressing mutant human TOR1A
[3] = binders of probe aFGF2 on microarray, primary screen, stem cell growth factor project, biochemical, small-molecule microarray, fluorescence 635/667 (AID 1067); conditions: higher = more signal;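 also: measures binding of biotinylated aFGF2 protein to printed compounds on slides; z-score merges feature fluorescence and signal-to-noise across triplicate slides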
[4] = binders of probe aFGF10 on microarray, primary screen, stem cell growth factor project, biochemical, small-molecule microarray, fluorescence 635/667 (AID 1071); conditions: higher = more signal;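 also: score merges 667 nm spot intensity and signal to noise from triplicate slides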
[5] = biological target: Neurogenic locus notch homolog protein 2 (Homo sapiens) (UniProt Q04721); experiment: Notch2 binders on small-molecule microarrays, primary screen, biochemical, small-molecule microarray, 635 nm fluorescence, stem cell growth factors (AID 1073); conditions: Notch2 binding, higher = more signal
[6] = biological target: Pro-neuregulin-1, membrane-bound isoform (Homo sapiens) (UniProt Q02297); experiment: NRG1 binders on small-molecule microarrays, primary screen, psychiatric disease protein project, biochemical, small-molecule microarray, fluorescence 635/667 (AID 1075); conditions: NRG1 binding, 635 nm fluorescence, higher = more signal;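 also: score combines 667 nm spot fluorescence with signal to noise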
Sequence of Pro-neuregulin-1, membrane-bound isoform (Homo sapiens) (Q02297 whole entry, looked up, the tested form may be a part, canonical isoform): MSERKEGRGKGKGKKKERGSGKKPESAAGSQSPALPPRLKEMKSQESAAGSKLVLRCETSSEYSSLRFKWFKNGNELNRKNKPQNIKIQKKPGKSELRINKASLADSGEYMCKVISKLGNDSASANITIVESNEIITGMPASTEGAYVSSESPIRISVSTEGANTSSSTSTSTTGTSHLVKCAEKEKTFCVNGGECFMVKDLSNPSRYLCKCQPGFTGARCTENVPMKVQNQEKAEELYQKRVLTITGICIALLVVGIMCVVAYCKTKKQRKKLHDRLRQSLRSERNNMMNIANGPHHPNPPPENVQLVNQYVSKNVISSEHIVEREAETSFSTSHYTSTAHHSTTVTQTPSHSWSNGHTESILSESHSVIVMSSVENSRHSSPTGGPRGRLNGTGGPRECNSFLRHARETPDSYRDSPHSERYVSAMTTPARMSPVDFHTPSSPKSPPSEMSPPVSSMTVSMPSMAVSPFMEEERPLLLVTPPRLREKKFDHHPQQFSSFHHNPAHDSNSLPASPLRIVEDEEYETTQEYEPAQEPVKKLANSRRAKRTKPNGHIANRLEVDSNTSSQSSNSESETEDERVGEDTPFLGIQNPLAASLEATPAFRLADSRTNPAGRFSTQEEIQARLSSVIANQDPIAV

[7] = test system: Neuregulin-1 EGF-like domain; experiment: binders of neuregulin-1 EGF-like domain, primary screen, biochemical, small-molecule microarray, 635 nm fluorescence (AID 1081); conditions: small-molecule microarray binding, higher = more signal;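 also: binding of the protein to compounds printed on small-molecule microarray slides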
[8] = FRG1 promoter luciferase signal modulators, primary screen, FRG1 inhibition for FSHD, cell-based, C2C12 myotubes, firefly/Renilla luciferase, luminescence (AID 1084); conditions: higher = more signal, called active from +8 up or from −8 down
[9] = binders of probe aFST on microarray, primary screen, stem cell growth factor project, biochemical, small-molecule microarray, fluorescence 635/667 (AID 1086); conditions: higher = more signal;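 also: score merges 667 nm fluorescence with signal-to-noise of each printed compound spot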
[10] = binders of probe aHhip on microarray, primary screen, stem cell growth factor project, biochemical, small-molecule microarray, fluorescence 635/667 (AID 1087); conditions: higher = more signal;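 also: score merges spot fluorescence at 667nm with spot signal to noise ratio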
[11] = test system: PRMT1 (protein arginine N-methyltransferase 1); experiment: PRMT1 binders on small-molecule microarrays, primary screen, biochemical, small-molecule microarray, 635 nm fluorescence (AID 1088); conditions: small-molecule microarray binding, higher = more signal;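 also: binding of Prmt1 protein to compounds spotted on small-molecule microarray slides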
[12] = yeast growth modulation, basal conditions, primary screen, YJM789 clinical isolate, OD600, 24 h (AID 1089);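 also: growth of clinical yeast isolate S. cerevisiae YJM 789 seeded 1000 cells per well; test concentration not given here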; conditions: S. cerevisiae YJM789 growth, higher = more signal, called active from +8 up or from −8 down
[13] = fission yeast growth modulation, primary screen, strain 972, OD600, 24 h, no modulator (AID 1090);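 also: basal condition with compound alone and no growth modifier present; test concentration not given here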; conditions: S. pombe 972 growth, higher = more signal, called active from +8 up or from −8 down
[14] = S. cerevisiae growth modulation with rapamycin, primary screen, strain BY4716, OD600, 96 h (AID 1091); conditions: higher = more signal, called active from +8 up or from −8 down; also: test concentration not given here
[15] = biological target: Torsin-1A-interacting protein 2 (Homo sapiens) (UniProt Q8NFQ8); experiment: LULL1 binders on small-molecule microarray, primary screen, cell lysate, human LULL1 lysate, 635/667 nm fluorescence (AID 1092); conditions: hLULL1 lysate binding, 635 nm fluorescence, higher = more signal;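 also: probe is lysate of COS7 cells overexpressing human LULL1; score merges per-feature 667 nm fluorescence with signal-to-noise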
Sequence of Torsin-1A-interacting protein 2 (Homo sapiens) (Q8NFQ8 whole entry, looked up): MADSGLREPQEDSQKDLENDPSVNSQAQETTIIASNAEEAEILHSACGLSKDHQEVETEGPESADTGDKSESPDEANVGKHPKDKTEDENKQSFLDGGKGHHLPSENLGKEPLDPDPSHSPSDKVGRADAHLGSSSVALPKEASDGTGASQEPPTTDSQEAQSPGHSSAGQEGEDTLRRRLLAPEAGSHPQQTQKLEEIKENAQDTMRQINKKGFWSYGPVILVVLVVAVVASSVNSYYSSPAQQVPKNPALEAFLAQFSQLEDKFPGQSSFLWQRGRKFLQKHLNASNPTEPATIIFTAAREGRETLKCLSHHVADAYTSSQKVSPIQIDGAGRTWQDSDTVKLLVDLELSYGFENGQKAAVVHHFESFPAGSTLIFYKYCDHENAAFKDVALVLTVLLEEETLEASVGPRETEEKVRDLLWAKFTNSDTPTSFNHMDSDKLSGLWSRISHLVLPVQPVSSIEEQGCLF

[16] = E. coli growth modulation, two-sided OD650, primary screen, E. coli filamentation project, strain DRC41, 24 h (AID 1093); conditions: OD650, 24 h, higher = more signal, called active from +8 up or from −8 down;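 also: MC1000 strain lacking acrAB efflux and sulA so SOS filamentation is blocked; test concentration not given here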
[17] = small-molecule microarray binders of probe aLefty2, primary screen, biochemical, biotinylated probe, 635/667 nm fluorescence (AID 1094); conditions: higher = more signal;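 also: score merges spot fluorescence near 667 nm with spot signal-to-noise ratio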
[18] = test system: Noggin (protein binding on small-molecule microarray); experiment: Noggin binders on small-molecule microarray, primary screen, biochemical, 635/667 nm fluorescence (AID 1095); conditions: 635 nm fluorescence, higher = more signal;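 also: score merges 667 nm feature fluorescence with signal to noise over triplicate slides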
[19] = biological target: Neurogenic locus notch homolog protein 3 (Homo sapiens) (UniProt Q9UM47); experiment: NOTCH3 binders on small-molecule microarray, primary screen, biochemical, 635/667 nm fluorescence (AID 1096); conditions: NOTCH3 binding, 635 nm fluorescence, higher = more signal
Sequence of Neurogenic locus notch homolog protein 3 (Homo sapiens) (Q9UM47 whole entry, looked up): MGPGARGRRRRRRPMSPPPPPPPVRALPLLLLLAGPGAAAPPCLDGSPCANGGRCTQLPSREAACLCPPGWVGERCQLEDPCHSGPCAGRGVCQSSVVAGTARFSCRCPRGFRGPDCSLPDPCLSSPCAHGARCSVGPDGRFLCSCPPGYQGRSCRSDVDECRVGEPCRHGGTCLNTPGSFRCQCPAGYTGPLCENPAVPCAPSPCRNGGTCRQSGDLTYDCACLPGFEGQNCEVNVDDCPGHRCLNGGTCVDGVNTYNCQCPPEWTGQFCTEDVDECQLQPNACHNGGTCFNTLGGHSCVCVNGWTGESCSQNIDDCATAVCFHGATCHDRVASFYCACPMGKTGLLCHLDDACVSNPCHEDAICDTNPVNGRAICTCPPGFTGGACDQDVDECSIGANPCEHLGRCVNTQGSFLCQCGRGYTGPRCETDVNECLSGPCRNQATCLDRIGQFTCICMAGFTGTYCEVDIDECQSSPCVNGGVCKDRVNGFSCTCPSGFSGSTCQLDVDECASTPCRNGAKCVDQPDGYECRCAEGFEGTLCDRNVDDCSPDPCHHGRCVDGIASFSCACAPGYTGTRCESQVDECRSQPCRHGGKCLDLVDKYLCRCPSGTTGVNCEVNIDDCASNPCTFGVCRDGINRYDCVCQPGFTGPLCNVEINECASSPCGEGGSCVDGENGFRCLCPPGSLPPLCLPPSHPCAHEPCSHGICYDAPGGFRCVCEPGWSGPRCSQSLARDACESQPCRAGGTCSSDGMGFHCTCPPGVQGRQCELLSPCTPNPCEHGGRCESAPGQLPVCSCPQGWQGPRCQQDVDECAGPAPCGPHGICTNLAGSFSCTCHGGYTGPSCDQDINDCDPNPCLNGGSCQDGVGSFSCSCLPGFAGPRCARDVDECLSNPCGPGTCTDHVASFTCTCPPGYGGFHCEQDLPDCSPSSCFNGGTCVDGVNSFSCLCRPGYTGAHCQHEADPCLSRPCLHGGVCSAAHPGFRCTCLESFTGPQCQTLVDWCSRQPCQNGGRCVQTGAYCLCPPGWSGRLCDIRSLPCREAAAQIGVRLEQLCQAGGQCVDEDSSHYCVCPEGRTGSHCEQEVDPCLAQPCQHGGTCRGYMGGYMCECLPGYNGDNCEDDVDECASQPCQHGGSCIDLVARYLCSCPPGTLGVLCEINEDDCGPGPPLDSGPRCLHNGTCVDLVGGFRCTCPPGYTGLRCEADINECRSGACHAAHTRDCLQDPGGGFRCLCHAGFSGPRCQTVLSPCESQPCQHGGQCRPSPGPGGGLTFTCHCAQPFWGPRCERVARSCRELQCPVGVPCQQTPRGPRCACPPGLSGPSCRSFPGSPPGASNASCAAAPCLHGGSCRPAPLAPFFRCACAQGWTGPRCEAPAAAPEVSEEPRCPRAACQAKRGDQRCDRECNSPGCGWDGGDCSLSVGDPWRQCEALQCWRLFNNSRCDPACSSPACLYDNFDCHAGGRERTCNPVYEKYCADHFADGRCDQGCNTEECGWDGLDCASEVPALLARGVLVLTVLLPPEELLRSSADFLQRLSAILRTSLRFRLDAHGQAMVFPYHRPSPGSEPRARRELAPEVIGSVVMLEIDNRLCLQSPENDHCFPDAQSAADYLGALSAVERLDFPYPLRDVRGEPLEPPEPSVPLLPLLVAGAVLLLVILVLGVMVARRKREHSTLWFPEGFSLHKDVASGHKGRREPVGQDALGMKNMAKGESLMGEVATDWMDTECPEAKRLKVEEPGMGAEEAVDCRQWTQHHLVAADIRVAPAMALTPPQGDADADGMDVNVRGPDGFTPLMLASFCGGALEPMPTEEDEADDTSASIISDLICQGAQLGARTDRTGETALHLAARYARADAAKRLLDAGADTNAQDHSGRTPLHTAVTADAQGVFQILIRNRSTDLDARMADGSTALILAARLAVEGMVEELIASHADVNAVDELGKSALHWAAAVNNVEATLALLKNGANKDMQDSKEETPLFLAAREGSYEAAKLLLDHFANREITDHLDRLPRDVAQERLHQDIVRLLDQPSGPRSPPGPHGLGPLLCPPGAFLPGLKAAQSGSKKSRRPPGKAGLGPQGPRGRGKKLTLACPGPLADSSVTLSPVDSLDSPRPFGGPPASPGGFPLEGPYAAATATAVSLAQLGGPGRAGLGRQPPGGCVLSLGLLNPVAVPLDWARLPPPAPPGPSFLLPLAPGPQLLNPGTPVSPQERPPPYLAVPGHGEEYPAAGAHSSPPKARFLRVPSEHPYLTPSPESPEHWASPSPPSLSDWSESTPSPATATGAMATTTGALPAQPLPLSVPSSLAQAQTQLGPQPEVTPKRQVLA

[20] = small-molecule microarray binders of probe aEGFR, primary screen, biochemical, biotinylated probe, 635/667 nm fluorescence (AID 1097); conditions: higher = more signal;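 also: probe is a biotinylated anti-EGFR antibody binding compounds printed on slides; score combines fluorescence near 667 nm and signal to noise of each spot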

Structure (SMILES)	composite z-score [1]	composite z-score [2]	composite z-score [3]	composite z-score [4]	composite z-score [5]	composite z-score [6]	composite z-score [7]	z-score [8]	composite z-score [9]	composite z-score [10]	composite z-score [11]	z-score [12]	z-score [13]	z-score [14]	composite z-score [15]	z-score [16]	composite z-score [17]	composite z-score [18]	composite z-score [19]	composite z-score [20]
C=CCC(OC(C)=O)[C@@H]1[C@@H](N(Cc2cccc3ccccc23)C(=O)c2cccc3ccccc23)c2cc(OCCCO)ccc2N1C(=O)c1ccc2ccccc2c1 (stereo not given in full)	-0.232	-0.124	0.365	0.0197	-0.833	-0.247	-0.313	-2.36 (inactive)	0.268	-0.132	0.692	-0.55 (inactive)	0.672 (inactive)	-1.35 (inactive)	1.65	0.195 (inactive)	-0.156	0.345	-0.0325	-0.0967
COc1ccc(C(O)C2C=CC3C(=O)N(c4ccccc4)C(=O)C3N2Nc2ccccc2)cc1 (stereo not given)	-0.0234	0.316	0.142	0.979	1.66	1.93	1.31	-1.07 (inactive)	0.531	0.289	1.53	0.219 (inactive)	-0.24 (inactive)	0.211 (inactive)	3.6	-0.701 (inactive)	0.191	0.505	1.05	-0.0382
CC(C)C[C@@H]1NC(=O)[C@@H]2C[C@H](C(=O)NCCCCCC[N+](C)(C)C)[C@H](c3cccc(OCCO)c3)N2C1=O	0.222	0.0263	-0.145	-0.289	0.114	1.06	1.18	2.84 (inactive)	-0.304	-0.126	1.58	-0.632 (inactive)	0.806 (inactive)	0.24 (inactive)	3.23	-0.209 (inactive)	-0.135	-0.143	0.766	-0.0572
COCCOC(=O)N1C(=O)[C@@]2(c3cc(C#CCNC(N)=O)ccc31)[C@H](c1ccc(OCCO)cc1)N1[C@H](c3ccccc3)[C@H](c3ccccc3)OC(=O)[C@H]1[C@@H]2C(N)=O	0.423	0.278	0.0541	0.913	1.49	0.897	0.809	0.47 (inactive)	0.715	0.351	0.981	2.18 (inactive)	1.16 (inactive)	2.29 (inactive)	1.92	1.11 (inactive)	0.221	0.228	0.542	0.387
CN1C(=O)C2C=CC(C(O)c3cc(C(F)(F)F)cc(C(F)(F)F)c3)N(Nc3ccccc3)C2C1=O (stereo not given)	-0.481	-0.229	-0.0656	0.05	0.245	0.862	1.25	0.715 (inactive)	-0.106	-0.0994	0.237	-0.506 (inactive)	-0.714 (inactive)	-0.785 (inactive)	3.85	-0.565 (inactive)	-0.194	0.325	0.377	-0.155
C=CCN1C(=O)[C@]2(O[C@H](CCO)[C@@H]([Si](C)(C)c3ccc(OC)cc3)[C@@H]2C)c2cc(NC(=O)c3ccc(OC)cc3)ccc21	-0.429	0.421	-0.105	0.3	0.384	0.686	1.09	-3.52 (inactive)	0.346	-0.204	1.5	0.405 (inactive)	-1.91 (inactive)	2.89 (inactive)	0.739	0.577 (inactive)	-0.166	1.62	0.924	-0.111
CC(C)(C)OC(=O)CC[C@]1(C(=O)N2CCCCC2)COC(c2ccc(OCCCO)cc2)=N1	0.161	1.05	0.0159	1.2	1.6	1.35	1.15	-2.51 (inactive)	0.372	0.0373	1.47	-1.1 (inactive)	-0.878 (inactive)	-1.57 (inactive)	3.57	0.992 (inactive)	0.066	0.318	0.79	-0.0139
COCCOC(=O)N1C(=O)[C@@]2(c3cc(C#CCC(C(=O)OC)C(=O)OC)ccc31)[C@H](C(=O)NC[C@H](O)c1ccccc1)[C@H]1C(=O)O[C@H](c3ccccc3)[C@H](c3ccccc3)N1[C@@H]2c1ccc(OCCO)cc1	-0.341	0.0051	-0.113	0.245	0.917	0.161	1.23	0.856 (inactive)	0.5	-0.0994	1.56	2.22 (inactive)	2.7 (inactive)	7 (inactive)	2.08	0.6 (inactive)	-0.109	1.69	1.04	0.0097
COC(=O)[C@@]1(Cc2ccccc2)[C@H]2c3cc(C(=O)N(C)C)n(CCn4cc([N+](=O)[O-])nc4C)c3C[C@H]2CN1C(=O)c1ccccc1	0.0989	0.227	-0.045	0.861	1.23	0.204	1.2	-0.0393 (inactive)	0.928	-0.281	1.13	-1.54 (inactive)	0.69 (inactive)	0.253 (inactive)	3.63	-0.592 (inactive)	0.16	0.0356	1.03	-0.0088
COc1ccc(C(O)C2C=CC3C(=O)N(c4ccccc4)C(=O)C3N2Nc2ccc(C(C)C)cc2)c2ccccc12 (stereo not given)	-0.0766	0.309	0.0442	0.7	1.59	1.49	1.16	-1.31 (inactive)	1.83	-0.148	1.56	0.254 (inactive)	0.227 (inactive)	-0.519 (inactive)	3.61	-1.08 (inactive)	0.204	0.0754	1.07	-0.0019
